# Source: ChEMBL document CHEMBL5606458, “ASAP - ZIKV NS2B-NS3 protease fluorescence single point” (2024)
# In all, about 2,700 compounds went through this assay and about 160 (5.9%) showed an effect of 50% or more. The list comes from a sample in which strong results are over-represented; it also holds similar structures and randomly drawn compounds.
# Molecular target: Nonstructural protein 3 (Zika virus) (UniProt A0A024AXB9)
# [1] = PRVABC59, Concentration 50.0 uM, Number of replicates 1.0
# [2] = PRVABC59, Concentration 10.0 uM, Number of replicates 1.0
# Sequence of Nonstructural protein 3 (Zika virus) (A0A024AXB9 as listed by the source): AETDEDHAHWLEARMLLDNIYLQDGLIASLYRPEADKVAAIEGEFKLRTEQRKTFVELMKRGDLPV
smiles,measurement,setting,value
CNC(=O)c1cc(Cl)c(OC)cc1NS(=O)(=O)c1ccc(Oc2ccccc2Cl)cc1,inhibition,"PRVABC59, Concentration 49.5 uM, Number of replicates 2.0, Standard deviation 2.6404535290867552 %",34.2%
same,inhibition,"PRVABC59, Concentration 99.01 uM, Number of replicates 2.0, Standard deviation 0.459760751442422 %",79.4%
same,inhibition,"PRVABC59, Concentration 198.0 uM, Number of replicates 2.0, Standard deviation 0.11085228072983687 %",89.8%
NC(=O)c1ccccc1NS(=O)(=O)c1ccc(Oc2ccccc2Cl)cc1,inhibition,"PRVABC59, Concentration 49.5 uM, Number of replicates 2.0, Standard deviation 0.8239548725855442 %",-1.32%
same,inhibition,"PRVABC59, Concentration 99.01 uM, Number of replicates 2.0, Standard deviation 0.884539787208196 %",2%
same,inhibition,"PRVABC59, Concentration 198.0 uM, Number of replicates 2.0, Standard deviation 0.6321029239261367 %",31.5%
O=Cc1ccc(N2CCC(C(=O)N3CCC(N4CCc5ccccc5C4)CC3)CC2)cc1,inhibition,[1],31.7%
NS(=O)(=O)c1nc(C(=O)N2CCc3c(CO)cccc32)n2ccccc12,inhibition,"PRVABC59, Concentration 49.5 uM, Number of replicates 2.0, Standard deviation 0.7415262579040602 %",14.9%
same,inhibition,"PRVABC59, Concentration 99.01 uM, Number of replicates 2.0, Standard deviation 0.42632784815485236 %",16%
same,inhibition,"PRVABC59, Concentration 198.0 uM, Number of replicates 2.0, Standard deviation 0.11314911538628655 %",22.8%
O=Cc1ccc(N2CCC(C(=O)NCc3cccc(-c4ccccc4)c3)CC2)cc1,inhibition,[2],66.7%
CC1CCN(CCCCNC(=O)C2CCN(c3ccc(C=O)cc3)CC2)CC1,inhibition,[1],38.3%
O=Cc1ccc(N2CCC(C(=O)Nc3ncc(Br)cc3O)CC2)cc1,inhibition,[1],63.3%
O=Cc1ccc(N2CCC(C(=O)NCCc3ccc(O)c(O)c3)CC2)cc1,inhibition,[1],48.5%
CC(=O)Nc1cccc(CNC(=O)C2CCN(c3ccc(C=O)cc3)CC2)c1,inhibition,[2],37.6%
O=Cc1ccc(N2CCC(C(=O)NCCN3CCc4ccccc43)CC2)cc1,inhibition,[1],67.9%
O=Cc1ccc(N2CCC(C(=O)NC[C@H](O)c3ccc(O)c(O)c3)CC2)cc1,inhibition,[1],37%
O=Cc1ccc(N2CCC(C(=O)NCCC3CCN(Cc4ccccc4)CC3)CC2)cc1,inhibition,[1],36.7%
O=Cc1ccc(N2CCC(C(=O)Nc3cccc(Br)n3)CC2)cc1,inhibition,[1],69.5%
O=Cc1ccc(N2CCC(C(=O)NCCc3ccccc3[N+](=O)[O-])CC2)cc1,inhibition,[1],31.8%
O=Cc1ccc(N2CCC(C(=O)Nc3ccc(Br)cc3O)CC2)cc1,inhibition,[1],36.5%
Cc1ccc(N)cc1NC(=O)c1ccc2c(c1)CCNCC2,inhibition,"PRVABC59, Concentration 49.95 uM, Number of replicates 2.0, Standard deviation 12.72305005425739 %",-5.44%
same,inhibition,"PRVABC59, Concentration 99.9 uM, Number of replicates 2.0, Standard deviation 9.350903464198954 %",18.5%
CN1[C@@H]2CCC[C@H]1C[C@@H](NC(=O)C1CCN(c3ccc(C=O)cc3)CC1)C2,inhibition,[1],43.1%
CCN1CCN(c2ccc(NC(=O)C3CCN(c4ccc(C=O)cc4)CC3)cc2)CC1,inhibition,[1],54.8%
Cc1ccc2cccc(NC(=O)C3CCN(c4ccc(C=O)cc4)CC3)c2n1,inhibition,[1],60.8%
N#Cc1ccc(NC(=O)C2CCN(c3ccc(C=O)cc3)CC2)cc1Br,inhibition,[1],22.8%
O=Cc1ccc(N2CCC(C(=O)NC[C@@H]3CCCN4CCCC[C@H]34)CC2)cc1,inhibition,[1],36.4%
CCn1ccnc(N2CC[C@H](c3cccc(C#N)c3)C2)c1=O,inhibition,"PRVABC59, Concentration 50.0 uM, Number of replicates 2.0, Standard deviation 16.00595625597801 %",20.3%
same,inhibition,"PRVABC59, Concentration 100.0 uM, Number of replicates 2.0, Standard deviation 3.036416764525631 %",15.1%
same,inhibition,"PRVABC59, Concentration 200.0 uM, Number of replicates 2.0, Standard deviation 6.611719762363672 %",25.1%
CNc1cc(COc2cccnc2F)nc(N2CCNCC2)n1,inhibition,"PRVABC59, Concentration 49.5 uM, Number of replicates 2.0, Standard deviation 2.059359081452019 %",4.89%
same,inhibition,"PRVABC59, Concentration 99.01 uM, Number of replicates 2.0, Standard deviation 2.151250675148563 %",12.3%
same,inhibition,"PRVABC59, Concentration 198.0 uM, Number of replicates 2.0, Standard deviation 2.3891841335084476 %",24%
CCn1ccnc(N2CC[C@H](c3ccc(F)cc3)C2)c1=O,inhibition,"PRVABC59, Concentration 49.5 uM, Number of replicates 2.0, Standard deviation 0.27991239382631117 %",8.78%
same,inhibition,"PRVABC59, Concentration 99.01 uM, Number of replicates 2.0, Standard deviation 0.05869134101275442 %",18.2%
same,inhibition,"PRVABC59, Concentration 198.0 uM, Number of replicates 2.0, Standard deviation 0.2009049231321535 %",32.5%
c1ccc2c(CN3CCC(n4cccn4)CC3)c[nH]c2c1,inhibition,"PRVABC59, Concentration 49.5 uM, Number of replicates 2.0, Standard deviation 0.7832462431332359 %",26.9%
same,inhibition,"PRVABC59, Concentration 99.01 uM, Number of replicates 2.0, Standard deviation 1.440111283496493 %",42.5%
same,inhibition,"PRVABC59, Concentration 198.0 uM, Number of replicates 2.0, Standard deviation 0.6771494756145803 %",60.2%
O=C(O)c1ccn(C2CCN(Cc3c[nH]c4ccccc34)CC2)n1,inhibition,"PRVABC59, Concentration 49.5 uM, Number of replicates 2.0, Standard deviation 1.5195725914554161 %",20.5%
same,inhibition,"PRVABC59, Concentration 99.01 uM, Number of replicates 2.0, Standard deviation 1.1461623032421138 %",35.4%
same,inhibition,"PRVABC59, Concentration 198.0 uM, Number of replicates 2.0, Standard deviation 1.0942994260377004 %",52.6%
NC(=O)C1CCN(Cc2c[nH]c3ccccc23)CC1,inhibition,"PRVABC59, Concentration 49.5 uM, Number of replicates 2.0, Standard deviation 3.887096953751933 %",5.72%
same,inhibition,"PRVABC59, Concentration 99.01 uM, Number of replicates 2.0, Standard deviation 2.3727111220616615 %",14.1%
same,inhibition,"PRVABC59, Concentration 198.0 uM, Number of replicates 2.0, Standard deviation 2.367525373820881 %",27.9%
NC(=O)[C@H]1CCCN(Cc2c[nH]c3ccccc23)C1,inhibition,"PRVABC59, Concentration 49.5 uM, Number of replicates 2.0, Standard deviation 3.1390869089666538 %",3.79%
same,inhibition,"PRVABC59, Concentration 99.01 uM, Number of replicates 2.0, Standard deviation 3.56900861889403 %",10.6%
same,inhibition,"PRVABC59, Concentration 198.0 uM, Number of replicates 2.0, Standard deviation 2.510612912991002 %",20.5%
NC[C@H]1C[C@@H](NC(=O)[C@@H](NC(=O)OCc2ccccc2)c2ccc(OCc3ccccc3)cc2)C1,inhibition,"PRVABC59, Concentration 49.5 uM, Number of replicates 2.0, Standard deviation 0.8838686407925086 %",24%
same,inhibition,"PRVABC59, Concentration 99.01 uM, Number of replicates 2.0, Standard deviation 0.4383595932929543 %",66.8%
same,inhibition,"PRVABC59, Concentration 198.0 uM, Number of replicates 2.0, Standard deviation 0.05241044906026695 %",91.6%
NC[C@H]1C[C@H](NC(=O)[C@@H](NC(=O)OCc2ccccc2)c2ccc(OCc3ccccc3)cc2)C1,inhibition,"PRVABC59, Concentration 49.5 uM, Number of replicates 2.0, Standard deviation 1.2395145381206512 %",10.3%
same,inhibition,"PRVABC59, Concentration 99.01 uM, Number of replicates 2.0, Standard deviation 2.826506577153246 %",46.7%
same,inhibition,"PRVABC59, Concentration 198.0 uM, Number of replicates 2.0, Standard deviation 0.7649713696189122 %",82.7%
